Assay outcomes from PubChem BioAssay.
ABHD5-PLIN5 inh = inhibitors of human ABHD5-perilipin-5 interaction | Q00G26+Q8WTS1 | Split G. princeps luciferase complementation, luminescence, 4 h | inhibition, % at 4 µM | hit rate 0.78% among 360,000 | AID 602281;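 active means inhibition above the mean inhibition across every tested compound plus 3 SD, cut at about 22% in these data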;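 further: 0% = DMSO only wells and the 100% control is not disclosed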
Target sequence (Q00G26 whole entry, looked up): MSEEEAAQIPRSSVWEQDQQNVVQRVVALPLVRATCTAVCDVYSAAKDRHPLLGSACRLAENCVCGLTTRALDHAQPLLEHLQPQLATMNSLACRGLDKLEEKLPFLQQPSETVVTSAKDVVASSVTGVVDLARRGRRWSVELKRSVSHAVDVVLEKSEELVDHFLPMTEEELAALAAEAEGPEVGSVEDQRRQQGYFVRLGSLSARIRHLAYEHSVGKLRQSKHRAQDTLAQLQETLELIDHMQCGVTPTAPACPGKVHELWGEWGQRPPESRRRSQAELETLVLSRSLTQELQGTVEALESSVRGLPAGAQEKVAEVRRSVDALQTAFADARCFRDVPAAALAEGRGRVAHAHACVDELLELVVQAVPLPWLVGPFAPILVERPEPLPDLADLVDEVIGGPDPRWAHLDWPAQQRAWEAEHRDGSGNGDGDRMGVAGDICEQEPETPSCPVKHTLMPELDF
Target sequence (Q8WTS1 whole entry, looked up): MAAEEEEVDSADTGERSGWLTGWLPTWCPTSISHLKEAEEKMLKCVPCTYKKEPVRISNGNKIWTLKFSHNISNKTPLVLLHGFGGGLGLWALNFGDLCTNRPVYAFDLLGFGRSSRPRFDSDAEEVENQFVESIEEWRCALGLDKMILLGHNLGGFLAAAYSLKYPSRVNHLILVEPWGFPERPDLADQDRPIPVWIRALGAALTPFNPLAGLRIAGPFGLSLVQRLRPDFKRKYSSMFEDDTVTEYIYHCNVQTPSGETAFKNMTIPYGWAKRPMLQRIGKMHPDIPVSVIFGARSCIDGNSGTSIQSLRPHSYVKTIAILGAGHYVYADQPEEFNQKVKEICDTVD
PRMT1 inh = blocks human protein arginine methyltransferase 1 | Q99873 | hit rate 1.3% among 370,000 | recombinant PRMT1, activity-based probe fluorescence polarization | inhibition, % at 2.79 µM | AID 652257;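 active means inhibition above about 21% made by adding two undisclosed values, limit read from the data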
UHRF1 binding = UHRF1 methyl-DNA binding inhibition. Q96T88. UHRF1 binding to methylated oligo, TR-FRET. inhibition, % at 4.4 µM. hit rate 0.75% among 370,000. AID 687016; in the data active means inhibition above about 21%;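 further: UHRF1 SRA domain binding a hemimethylated CpG hairpin DNA probe; 0% = median of test compound wells and 100% = reference inhibitor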
MBD2 DNA inh = blocks human MBD2 binding to methylated DNA. inhibition, % at 4.4 µM. TR-FRET, MBD2 binding to methylated oligonucleotide. AID 686964. hit rate 0.31% among 370,000; in the data active means inhibition above about 13%
LEDGF integ inh = blocks HIV-1 LEDGF/p75-dependent DNA integration | inhibition, % at 3.7 µM | hit rate 0.64% among 370,000 | TR-FRET IN-LEDGF/p75 DNA integration, Eu/Cy5;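 active means inhibition above the screen-wide mean plus 3 SD, cut at about 13% in these data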;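 further: signal is the Cy5 over europium emission ratio at 671 and 618 nm; 0% = plate median of compound wells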
rCAG binder = binds r(CAG) RNA repeats | AID 651821 | hit rate 1.3% among 370,000 | inhibition, % at 3 µM | r(CAG) RNA repeat, TO-PRO-1 dye displacement fluorescence;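 active means inhibition above the plate cutoff, the mean of all test compounds on that plate plus 3 SD, cut at about 35% in these data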;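 further: 0% = DMSO alone and 100% = 100 µM mitoxantrone as full dye displacement; higher means more dye released from RNA so lower well fluorescence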
Active calls of the source: *. A selection: hits, their analogues and other compounds. The true share with any hit is near 4.1%.

Results for CN(c1cccc(NC(=O)c2ccc(C(C)(C)C)cc2)c1)S(C)(=O)=O ?
ABHD5-PLIN5 inh: -8.8; PRMT1 inh: 2.6; UHRF1 binding: 22.8*; MBD2 DNA inh: 2.7; LEDGF integ inh: 2.0; rCAG binder: -4.8

How did N#Cc1c(-c2ccccc2)nc(SCC(=O)N2c3ccccc3Sc3ccccc32)[nH]c1=O do in these assays?
ABHD5-PLIN5 inh: -1.6; PRMT1 inh: 0.9; UHRF1 binding: -0.1; MBD2 DNA inh: -6.3; LEDGF integ inh: 3.2; rCAG binder: 88.9*

Results for CCOC(=O)CC[C@H]1CC[C@]2(CCCN(C(=O)c3ccccc3)C2)O1 ?
PRMT1 inh: 9.8; UHRF1 binding: -0.9; MBD2 DNA inh: -0.4; LEDGF integ inh: -1.4; rCAG binder: 0.0

Results for Cc1c(C(=O)OCC(=O)NCCc2ccc(S(N)(=O)=O)cc2)oc2ccccc12 ?
ABHD5-PLIN5 inh: -2.1; PRMT1 inh: 1.4; UHRF1 binding: 37.1*; MBD2 DNA inh: 3.1; LEDGF integ inh: -1.0; rCAG binder: 3.8

How did COc1ccc2c(c1)CC/C(=C\Nc1ccc3c(c1)OCO3)C2=O do in these assays?
ABHD5-PLIN5 inh: -7.0; PRMT1 inh: 28.9*; UHRF1 binding: -15.8; MBD2 DNA inh: -11.6; LEDGF integ inh: 2.9; rCAG binder: 7.0

How did N#CCCN(C(=O)CSc1ccc2c(c1)OCCO2)c1ccccc1 do in these assays?
ABHD5-PLIN5 inh: -14.7; PRMT1 inh: 21.7*; UHRF1 binding: 2.1; MBD2 DNA inh: -1.2; LEDGF integ inh: 2.7; rCAG binder: -6.6

What do the screens show for `C=CCN(C)CC#Cc1ccc(OC)cc1`?
PRMT1 inh: -1.6; UHRF1 binding: 1.7; MBD2 DNA inh: 6.4; LEDGF integ inh: -4.0; rCAG binder: -0.1

How did Cc1cc(C(=O)NCc2ccco2)c2ccccc2n1 do in these assays?
ABHD5-PLIN5 inh: 7.1; PRMT1 inh: 3.5; UHRF1 binding: 1.1; MBD2 DNA inh: 4.6; LEDGF integ inh: -5.7; rCAG binder: 0.0

What do the screens show for `Cn1cnc([N+](=O)[O-])c1S(=O)(=O)Nc1ccccc1`?
ABHD5-PLIN5 inh: 21.1; PRMT1 inh: -2.5; UHRF1 binding: -1.8; MBD2 DNA inh: 0.8; LEDGF integ inh: -3.8; rCAG binder: 1.6

Results for Cc1cc(C)c(NS(=O)(=O)c2ccc3c(c2)oc(=O)n3C)c(C)c1 ?
ABHD5-PLIN5 inh: 7.4; PRMT1 inh: 2.0; UHRF1 binding: 39.4*; MBD2 DNA inh: -0.9; LEDGF integ inh: -0.8; rCAG binder: 5.7

How did Cc1cccc(CC2CC(=O)N(CCc3ccc4c(c3)OCO4)C2=O)c1 (configuration not stated) do in these assays?
ABHD5-PLIN5 inh: -7.7; PRMT1 inh: 0.2; UHRF1 binding: 39.7*; MBD2 DNA inh: 12.5; LEDGF integ inh: 6.6; rCAG binder: 3.2

What do the screens show for `COC(=O)c1cc(NC(=O)CN2C(=O)CSC2=O)ccc1Cl`?
ABHD5-PLIN5 inh: -2.8; PRMT1 inh: 3.2; UHRF1 binding: 22.8*; MBD2 DNA inh: 8.4; LEDGF integ inh: 3.7; rCAG binder: 4.1

Results for CN1c2ccccc2C(O)=C(C(=S)Nc2ccccc2)S1(=O)=O ?
ABHD5-PLIN5 inh: -10.8; PRMT1 inh: 21.8*; UHRF1 binding: -1.8; MBD2 DNA inh: -1.0; LEDGF integ inh: -0.2; rCAG binder: 26.4

How did COc1cc(Sc2ccc(C)cc2)c(OC)cc1N do in these assays?
ABHD5-PLIN5 inh: 6.5; PRMT1 inh: 35.2*; UHRF1 binding: -5.3; MBD2 DNA inh: 4.8; LEDGF integ inh: -0.2; rCAG binder: 2.6

How did Cc1cc2c(c(=O)n1CCCn1ccnc1)C(c1ccco1)C(C#N)=C(N)O2 (configuration not stated) do in these assays?
ABHD5-PLIN5 inh: 12.7; PRMT1 inh: -0.5; UHRF1 binding: 1.2; MBD2 DNA inh: 3.4; LEDGF integ inh: -1.6; rCAG binder: -0.3

Results for O=C(c1cccs1)N1CCN(Cc2ccccn2)CC1 ?
ABHD5-PLIN5 inh: 1.2; PRMT1 inh: -3.2; UHRF1 binding: 23.9*; MBD2 DNA inh: 10.6; LEDGF integ inh: 9.8; rCAG binder: 3.0

What do the screens show for `Cc1ccc(CN2C(=O)N/C(=C\c3ccc(-c4ccc(C(=O)O)cc4C)o3)C2=O)cc1`?
ABHD5-PLIN5 inh: 0.8; PRMT1 inh: 0.7; UHRF1 binding: 13.6; MBD2 DNA inh: 8.1; LEDGF integ inh: 4.6; rCAG binder: 11.8

Results for O=C(CSc1ccccn1)Nc1nonc1[N+](=O)[O-] ?
ABHD5-PLIN5 inh: 5.7; PRMT1 inh: 29.4*; UHRF1 binding: 6.2; MBD2 DNA inh: 9.6; LEDGF integ inh: -2.3; rCAG binder: 0.6

What do the screens show for `Cc1ccc(N2CC(=O)Nc3c(sc4nc(C)cc(C)c34)C2=O)cc1`?
ABHD5-PLIN5 inh: -1.3; PRMT1 inh: -0.7; UHRF1 binding: 25.2*; MBD2 DNA inh: 5.6; LEDGF integ inh: 3.0; rCAG binder: -7.1

How did CCOC(=O)C1=CCN(S(=O)(=O)c2ccc(Cl)cc2)C1c1ccc(Cl)c(Cl)c1 (configuration not stated) do in these assays?
PRMT1 inh: 0.8; UHRF1 binding: -0.4; MBD2 DNA inh: 1.6; LEDGF integ inh: -1.8; rCAG binder: 5.0

How did Cc1ccc(N2C(=O)CC(NCC3CCCO3)C2=O)cc1 (configuration not stated) do in these assays?
ABHD5-PLIN5 inh: 6.7; PRMT1 inh: 45.1*; UHRF1 binding: -0.5; MBD2 DNA inh: 6.8; LEDGF integ inh: -4.0; rCAG binder: -0.9

Results for CCCCn1nc(NC(=O)CC)c2cc3cc(OC)ccc3nc21 ?
ABHD5-PLIN5 inh: -0.8; PRMT1 inh: 12.7; UHRF1 binding: 22.3*; MBD2 DNA inh: 10.9; LEDGF integ inh: -2.0; rCAG binder: -0.9

Results for O=C(O)/C=C\C(=O)Nc1ccccc1C#Cc1ccc(Br)cc1 ?
ABHD5-PLIN5 inh: -7.7; PRMT1 inh: 22.0*; UHRF1 binding: 19.7; MBD2 DNA inh: 7.2; LEDGF integ inh: -1.5; rCAG binder: 6.0

What do the screens show for `O=C(Cn1nnc(N2CCCCC2)n1)NN=Cc1ccccc1O`?
PRMT1 inh: -1.4; UHRF1 binding: 2.5; MBD2 DNA inh: -1.3; LEDGF integ inh: -4.0; rCAG binder: 5.0

Results for Cc1cc(C(=O)NCc2cccs2)c(C)o1 ?
ABHD5-PLIN5 inh: 5.2; PRMT1 inh: 21.5*; UHRF1 binding: 15.1; MBD2 DNA inh: -0.7; LEDGF integ inh: 13.1; rCAG binder: 11.3

What do the screens show for `NC(=O)COC(=O)CC1CC2CCC1C2` (configuration not stated)?
ABHD5-PLIN5 inh: -8.3; PRMT1 inh: -3.3; UHRF1 binding: 21.4*; MBD2 DNA inh: 2.4; LEDGF integ inh: 11.6; rCAG binder: -1.7

Results for Cc1ccc([C@H]2C(C(=O)O)=CC[C@@H](c3ccc(Cl)cc3)N2S(=O)(=O)c2ccccc2C)cc1 ?
ABHD5-PLIN5 inh: -3.5
